Bioassay records deposited in PubChem BioAssay by several laboratories.
Rows were chosen to be rich in hits. Some 6.2% of all compounds tested hit in one or more screens of this group.
AI-2 QS modul: modulators of Vibrio harveyi AI-2 quorum sensing system | 300,000 compounds, 0.4% hits | Vibrio harveyi JMH597 AI-2 luminescence/OD600 ratio, 9 h; active compounds read low; strain lacks LuxN and CqsS sensors; 0 = neutral-control median | activity change, % at 7.5 µM | AID 2094; in the data active = activity change below about -75%, passing the limit was not always enough;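 also: luminescence divided by OD600 gain over 9 h not by final OD600 alone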
NR3A LBD binder: modulators (binders) of human NR3A ligand-binding domain; 340,000 compounds, 2.5% hits; NR3A LBD differential scanning fluorimetry, Tm shift; 0% = protein alone, 100% = glycine-bound protein; Tm shift relative to glycine control, % at 25 µM; AID 1259313;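 active = melting temperature shift of at least 10% of the positive control shift, at one fixed dose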
AHR act: human AHR activation | 320,000 compounds, 2.5% hits | activation, % at 5 µM | P35869 | AHR-responsive luciferase reporter cells, luminescence; in the data active = activation above about 47%
H9c2 protect: modulators protecting cardiomyocytes from myocardial damage; AID 588492; 360,000 compounds, 0.63% hits; protection from H2O2 cell death, % at 20 µM; H9c2 cardiomyocytes, H2O2 injury protection, ATPLite, 2 h;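 active = compounds giving at least 50% protection of heart cells from peroxide-induced death in the single-dose screen, raw or plate-pattern-corrected value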
NTR1 ag: agonists of human neurotensin receptor NTR1 | P30989 | NTR1-U2OS beta-arrestin-GFP spot imaging, agonist mode | activation, % at 20 µM | 330,000 compounds, 0.17% hits | AID 493036;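 active = activation at or above 40% of the spot to cytoplasm intensity ratio, with at least 20 cells analyzed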
Target sequence (P30989 whole entry, looked up): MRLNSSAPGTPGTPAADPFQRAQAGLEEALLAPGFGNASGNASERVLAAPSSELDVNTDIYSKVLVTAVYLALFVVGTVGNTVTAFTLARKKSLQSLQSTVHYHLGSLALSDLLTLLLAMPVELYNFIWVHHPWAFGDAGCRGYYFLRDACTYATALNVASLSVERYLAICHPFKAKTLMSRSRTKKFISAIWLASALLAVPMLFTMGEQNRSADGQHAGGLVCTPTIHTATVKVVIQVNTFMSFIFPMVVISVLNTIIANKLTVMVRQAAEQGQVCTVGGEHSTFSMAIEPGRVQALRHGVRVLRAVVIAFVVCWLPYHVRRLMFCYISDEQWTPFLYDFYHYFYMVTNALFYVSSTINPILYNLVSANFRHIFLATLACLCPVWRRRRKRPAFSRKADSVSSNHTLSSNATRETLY
SUMO Mot1 rescue: SUMOylation pathway inhibition by Mot1-301 growth rescue | S. cerevisiae Mot1-301 growth rescue, ATP luminescence, 38.5C; percent above DMSO median, 100 means doubled | growth rescue, % at 18.8 µM | 320,000 compounds, 1% hits | AID 2716;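 active = every valid replicate shows activation above 250% relative to neutral control wells; inactive = the rest, any valid replicate at or below 250%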
Large screens that a line does not name were inactive.

CC(=O)Nc1nc2ccccc2[nH]1	none
N#CC1=C(N)NC(SCc2ccc(Br)cc2)=C(C#N)C12CCCCC2	NR3A LBD binder 11
COC(=O)Cn1c(=NC(=O)C(C)C)sc2c(C)cc(C)cc21	NR3A LBD binder 20
CC(C)NC(=O)c1ccc(COc2ccc(C(C)(C)C)cc2)o1	NR3A LBD binder 16
CCOc1ccc(OCc2ccc(C(=O)NN)o2)cc1	none
N#Cc1ccccc1NC(=O)Nc1cccc(Cl)c1	none
CC(=O)Nc1ccc2c(c1)ncn2C1CCCCC1	none
Cc1ccc(Nc2ccc([N+](=O)[O-])cn2)cc1Cl	NR3A LBD binder 13.6 (no result: AHR act)
CN1CCN(S(=O)(=O)c2ccc(C(F)(F)F)cc2)C(c2ccccc2)C1 (stereo not drawn)	none (no result: AI-2 QS modul, SUMO Mot1 rescue)
Cc1noc(C)c1C(=O)NCCc1c(C)[nH]c2ccccc12	SUMO Mot1 rescue 296.1
c1ccc(N2CCN(c3nc(-c4cccs4)nc4ccccc34)CC2)cc1	SUMO Mot1 rescue 825
Oc1ccc(C[C@H]2CNC(=S)N2CC2CCCN2C[C@H](Cc2ccc(O)cc2)N2C[C@H](Cc3ccccc3)N(CC3CCCCCC3)C2=S)cc1 (stereo partly drawn)	NR3A LBD binder 20 (no result: AI-2 QS modul, AHR act, NTR1 ag, SUMO Mot1 rescue)
O=C(Cn1cnc2ccccc2c1=O)Nc1ccc2c(c1)OCCO2	none
C=CCc1ccc(OCc2ccc(C(=O)Nc3ccc(NC(C)=O)cc3)o2)c(OC)c1	none
COc1cccc(/C=C(\C#N)c2nc3ccc(C)cc3[nH]2)c1OCC(=O)O	none
COC(=O)Cn1nc(C)c2ccccc2c1=O	none
Cc1ccc(C(=O)Cc2cc3ccccc3oc2=O)c(C)c1	none
COc1ccc(C(C(=O)NC2CCCCC2)N(C(=O)CCl)c2cccc(Cl)c2)cc1 (stereo not drawn)	SUMO Mot1 rescue 328 (no result: NTR1 ag)
CCOc1nc(Nc2ccc(OC)cc2OC)nc(OCC)n1	none
C[C@H]1NS(=O)(=O)c2ccc(Br)cc2O[C@H]1c1ccccc1	none (no result: AI-2 QS modul, AHR act, SUMO Mot1 rescue)
O=Cc1cccn1-c1c(C(=O)O)cnn1-c1ccccc1	none
COc1ccc(/C=N/NC(=O)c2[nH]c3ccc(Br)cc3c2-c2ccccc2)cc1	NR3A LBD binder 18
c1ccc(CNc2nnnn2-c2ccccc2)cc1	none
Cc1ccc(NS(=O)(=O)c2sc3ccc(Cl)cc3c2C)cc1	NR3A LBD binder 16, SUMO Mot1 rescue 665
COc1ccc(C#Cc2cnc3c(c2)C(=O)N([C@H](C)CO)C[C@@H](C)[C@H](CN(C)C(=O)CN(C)C)O3)cc1	none (no result: AI-2 QS modul, NR3A LBD binder, AHR act, NTR1 ag, SUMO Mot1 rescue)
Clc1cccc(NCc2cn3cccnc3n2)c1	NR3A LBD binder 10.9
O=C(NCc1ccc2c(c1)OCO2)c1cccnc1	none
c1ccc2sc(Nc3nc4cc5c(cc4s3)OCO5)nc2c1	AHR act 137
CCNC(=O)C1(C)CCCN(C(=O)c2ccccc2Br)C1 (stereo not drawn)	none (no result: AI-2 QS modul, NR3A LBD binder, AHR act, NTR1 ag, SUMO Mot1 rescue)
COc1ccc(C2c3c(-c4ccccc4O)n[nH]c3C(=O)N2CCc2ccc(OC)c(OC)c2)cc1 (stereo not drawn)	none
O=C1CN(S(=O)(=O)c2cccc(Br)c2)CCN1	none (no result: AI-2 QS modul)
O=C(OCCNc1nc(-c2ccccc2)nc2ccccc12)c1ccncc1	AHR act 47
Cc1nc2c(Br)cc(Br)cc2cc1O	NR3A LBD binder 24
CC(C)N(C)Cc1nnnn1CC(=O)N(C)Cc1ccc(F)cc1	AHR act 49
O=C1NC[C@H](c2ccccc2)N(CC2CCCCC2)C1=O	none
CCOc1ccc2nc(NC(=O)CN3C(=O)C4CCCCC4C3=O)sc2c1 (stereo not drawn)	none
CC1=NN(c2ccccc2)C(=O)C1N=Nc1ccccc1 (stereo not drawn)	none
O=c1[nH]c(/C=C/c2ccc(OC(F)F)cc2)nc2c1cnn2-c1ccccc1	AHR act 75
CC(=O)Nc1ccc(-c2cc(C(=O)O)c3ccccc3n2)cc1	none
